Assay outcomes: PubChem, National Center for Advancing Translational Sciences (NCATS)
Most compounds without a hit are left out; they make up all but 18% or so of the library.
TDP1 block = blocks human tyrosyl-DNA phosphodiesterase 1; recombinant TDP1, AlphaScreen DNA substrate cleavage; Potency, µM (titrated, usually from 130 µM), inactives show at the highest dose activity change, negative = inhibition, most hits filed as inhibitors; actives 0.28% (n = 350,000); AID 485290; further: potency means the concentration at half of the fitted maximal effect; on the % scale 0 is the no-effect control and ±100 the full control effect; nearly all actives have a fitted effect of over 40% in size
Target sequence (Q9NUW8 whole entry, looked up): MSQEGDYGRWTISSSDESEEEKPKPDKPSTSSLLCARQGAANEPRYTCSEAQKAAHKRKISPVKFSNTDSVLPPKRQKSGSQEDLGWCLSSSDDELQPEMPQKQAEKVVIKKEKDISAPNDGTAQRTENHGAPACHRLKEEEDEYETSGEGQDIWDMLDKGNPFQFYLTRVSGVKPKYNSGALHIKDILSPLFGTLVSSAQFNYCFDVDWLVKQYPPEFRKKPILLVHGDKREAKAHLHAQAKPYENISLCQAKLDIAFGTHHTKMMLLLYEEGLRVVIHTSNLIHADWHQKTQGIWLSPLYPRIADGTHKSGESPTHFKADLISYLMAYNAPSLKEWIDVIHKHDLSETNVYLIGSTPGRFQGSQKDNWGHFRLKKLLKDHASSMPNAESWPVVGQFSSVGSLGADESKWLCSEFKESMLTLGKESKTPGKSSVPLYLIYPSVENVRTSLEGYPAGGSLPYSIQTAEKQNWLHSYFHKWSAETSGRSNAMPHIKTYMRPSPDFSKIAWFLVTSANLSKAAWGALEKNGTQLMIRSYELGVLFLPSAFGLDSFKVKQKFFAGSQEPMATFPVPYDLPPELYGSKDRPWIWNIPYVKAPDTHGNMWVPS
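Recombinant E. coli-expressed Tdp1 (1 nM) preincubated with compound 15 min at RT, then 5'-biotin/3'-phosphotyrosine-FITC DNA substrate (15 nM) added for 5 min. AlphaScreen beads (10 ug/ml) added, 10 min RT; tyrosine-FITC cleavage read as signal loss.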
HepG2 tox = HepG2 cytotoxicity, counter-screen for TGF-b inhibitors. HepG2 CAGA-GFP viability, ATP luminescence, 18 h. Potency, µM (highest dose often 46.1 µM), for inactives: at the highest dose activity change, negative = cytotoxicity, most hits filed as cytotoxic. actives 0.76% (n = 410,000). AID 588856; further: potency means the concentration at half of the fitted maximal effect
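HepG2 CAGA-GFP cells (1000/well, DMEM with 1% FBS) received compound, then TGF-beta at 500 pg/mL final, and were incubated 18 hours at 37 degrees C. Viability was read by CellTiter-Glo luminescence. Media-only wells were set as complete cell-killing and DMSO as no toxicity.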
TGFb SMAD3 inh = inhibitors of TGF-b signaling | HepG2 CAGA-GFP TGF-b/SMAD3 reporter, GFP fluorescence, 18 h; TGF-beta stimulated, 500 pg/mL final | Potency, µM (top dose mostly 46.1 µM), inactives show top-dose activity, negative = inhibition, hits mostly inhibitors | actives 1.2% (n = 410,000); further: potency means the concentration at half of the fitted maximal effect; on the % scale 0 is the no-effect control and ±100 the full control effect; nearly all actives have a fitted effect of over 65% in size
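HEPG2 CAGA-GFP cells (1000/well, DMEM with 1% FBS) were pre-incubated 2 h at 37 degrees C, given compound by pin tool, then stimulated with TGF-beta at 500 pg/mL final for 18 h before per-cell GFP fluorescence imaging.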
TDP1 cell CPT = growth inhibition of DT40 Tdp1-/-;hTDP1 cells with camptothecin (screen for TDP1 inhibitors); chicken DT40 Tdp1-/-;hTDP1 cells + 20 nM CPT, ATP luminescence, 48 h; Potency, µM (titrated, usually from 46.2 µM), for the others: at the top dose activity change, negative = growth inhibition, actives largely listed as inhibitors; actives 12% (n = 420,000); AID 686979; further: potency means the concentration at half of the fitted maximal effect; on the % scale 0 is the no-effect control and ±100 the full control effect; nearly all actives have a fitted effect of over 55% in size
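Chicken DT40 Tdp1-/- cells stably complemented with human TDP1 were seeded at 400 cells/well in medium containing 20 nM camptothecin, exposed to pin-transferred compounds, and grown at 37 °C for at least 48 hr. Viability was read as ATP luminescence.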
IL1B secr inh = blocks inflammasome-driven IL-1 beta release; THP-1 LPS/ATP IL-1B secretion, AlphaLISA, 16 h; stronger effect = lower value; AID 743279; activity change, % at 57.5 µM; actives 4.7% (n = 360,000); in the data active means activity change below about -50%; inconclusive means mostly about -30% to -49%; further: on the % scale 0 is the no-effect control and ±100 the full control effect
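THP-1 cells pretreated 1 hr with compounds (up to 57.5 uM final), then stimulated with LPS (250 ng/mL final) plus ATP (1.25 mM final); secreted IL-1B measured by AlphaLISA after 16 hr, decreased signal indicating inhibition.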
TDP1 cell noCPT = qHTS for Inhibitors of human tyrosyl-DNA phosphodiesterase 1 (TDP1): qHTS in cells in absence of CPT. DT40 Tdp1-/- hTDP1 cells, no CPT, ATP luminescence, 48 h. Potency, µM (titrated, usually from 46.2 µM), inactives show at the top dose activity change, negative = growth inhibition, hits mostly inhibitors. actives 15% (n = 420,000); further: potency means the concentration at half of the fitted maximal effect; on the % scale 0 is the no-effect control and ±100 the full control effect; nearly all actives have a fitted effect of over 55% in size
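No-CPT arm: Tdp1-/-;hTDP1 DT40 cells (400/well) plus compounds, incubated ≥48 hr at 37 °C. Readout CellTiter-Glo luminescence.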
An asterisk follows results filed as active; ? = inconclusive; . = no result given; [ ] = remark or other dose. Unless noted, the call rests on the fitted dose curve; in most records, active means well fitted curve in the direction sought with a large enough effect; inconclusive means small, poorly fitted or top-dose-only effect, or another doubt; inactive means no such curve, though single readings can be large; an effect the other way counts as inactive or inconclusive.

SMILES	TDP1 block	HepG2 tox	TGFb SMAD3 inh	TDP1 cell CPT	IL1B secr inh	TDP1 cell noCPT
COc1ccc(-c2oc3ccc(C)cc3c(=O)c2O)cc1OC	8%[56.1 µM]	.	.	12µM*	.	?
CN(c1ccccc1)S(=O)(=O)c1ccc(NC(=S)NC(=O)C2CC2)cc1	3%	2%	-5%	?	-11	12µM*
O=C(Nc1ccc(N2CCCC2)cc1)c1cc([N+](=O)[O-])ccc1N1CCOCC1	10%[56.1 µM]	-45%	-20%	?	-13	23µM*
Brc1ccc(CSc2nnc(-c3cnccn3)n2Cc2ccco2)cc1	-5%	-4%	-26%	?	6	15µM*
CCOc1ccc(Nc2nc(C)c(NC(=O)c3cccc(F)c3)c(Nc3ccc(OCC)cc3)n2)cc1	10%	-36%	?	0.65µM*	.	0.52µM*
CCN(CC)S(=O)(=O)c1ccc(N2CCOCC2)c(NCC(=O)Nc2ccc(F)cc2)c1	-5%	-31%	-3%	10%	-4	-15%
COc1cccc(C(=O)Nc2nc(SCc3ccc(Cl)cc3)n[nH]2)c1	4%	16µM*	0%	1%	0	-27%
CC(C)[C@H](NC(=O)c1ccc(C(C)(C)C)cc1)C(=O)N1CCN(Cc2ccc3c(c2)OCO3)CC1	5%	-16%	?	3.7µM*	-72*	3.7µM*
O=C(c1ccccc1Sc1ccc([N+](=O)[O-])cc1Cl)N1CCOCC1	0%	-2%	-26%	?	-72*	?
CCOc1ccc(S(=O)(=O)c2cn(Cc3ccc(C)cc3)c3ccc(OC)cc3c2=O)cc1	4%	-8%	-15%	?	.	?
Cc1ccc(NC(=O)COC(=O)Cn2cnc3ccccc32)c(C)c1	1%	-2%	2%	-17%	17	?
COc1ccc(-c2coc3c(C(=O)Nc4cccc(NS(C)(=O)=O)c4)cccc23)c(C)c1	.	-15%	?	?	-15	21µM*
COc1ccc([C@H]2CC(=O)C=C(c3ccccc3)C2)cc1	-6%	-21%	2%	-5%	-8	?
Cc1cc(C(=O)N2CCCC(C)(C(=O)NS(=O)(=O)C3CC3)C2)nn1C(C)(C)C (stereo unspecified)	.	3%	13%	?	26	2.9µM*
Cc1nc2cc(-c3ccccc3)nn2c(C)c1CCC(=O)N1CCN(c2ccc(F)cc2)CC1	2%	-16%	-5%	23µM*	.	10µM*
CCOC(=O)c1c(C)[nH]c(C(=O)OCC(=O)Nc2cc(C)c(Cl)cc2OC)c1C	1%	-20%	2%	3.7µM*	70	4.6µM*
COc1cccc(-n2cc(CNC(=O)C3CCC(=O)N(C4CC4)C3)cn2)c1 (stereo unspecified)	2%	-13%	-10%	10%	70	-4%
CC(C)(C)C1CCc2onc(C(=O)Nc3sc4c(c3C#N)CCCC4)c2C1 (stereo unspecified)	-3%	-4%	1%	-28%	.	-17%
CCCCCn1c(CCNC(=O)CCC)nc2ccccc21	3%	5%	-2%	?	33	16µM*
CCOC(=O)C1CCCN(C(=O)Cn2ncc3c4ccccc4n(Cc4ccc(F)cc4)c3c2=O)C1 (stereo unspecified)	5%	-31%	?	23µM*	.	15µM*
COc1ccc(NC(=O)CS(=O)(=O)c2cccc(Cl)c2)cc1	.	-5%	-2%	?	-25	23µM*
COC(=O)C1=C(C)N(CCc2ccccc2)C(=O)/C1=C\c1ccco1	-1%	-3%	-4%	?	17	?
O=C(NC1CCCCC1)C(c1ccnc2ccccc12)N1CCOCC1 (stereo unspecified)	.	11%	6%	-27%	0	-16%
N[C@H](Cc1cc(I)c(Oc2ccc(O)c(I)c2)c(I)c1)C(=O)O	12%[21 µM]	.	.	.	.	.
C#Cc1cccc(Nc2nc(NC(C)C)nc3ccsc23)c1	.	-52%	?	?	-24	21µM*
SMILES	TDP1 block	HepG2 tox	TGFb SMAD3 inh	TDP1 cell CPT	IL1B secr inh	TDP1 cell noCPT
CCOC(=O)/C=c1/s/c(=C\c2c(OC)ccc3ccccc23)c(=O)n1CC(=O)NCC1CCCO1 (stereo unspecified)	.	7%	16%	23µM*	6	26µM*
Cc1cccc(N2CCN(C3=NC(=O)C(=C4CCCCC4)S3)CC2)c1	3%	-10%	-9%	?	-12	?
O=C(O)C1CCCCC1C(=O)Nc1cccc(Br)c1 (stereo unspecified)	2.8µM*	25%	16%	-2%	39	-12%
COc1ccc(Sc2ccc(-c3nc4cnccn4c3NC3CCCCC3)cc2OC)cc1	2%	5%	0%	15µM*	?	13µM*
CC(C)c1ccc(-c2noc(SCC(=O)N3CCCCC3C)n2)cc1 (stereo unspecified)	3%	-19%	-17%	?	.	15µM*
CCOc1ccc(C2c3c(oc4ccc(C)cc4c3=O)C(=O)N2c2nc(C)c(C)s2)cc1OC (stereo unspecified)	3%	-2%	15%	?	.	7.3µM*
CCc1ccc(C(O)c2ncc(-c3cccc(OC)c3)[nH]2)cc1 (stereo unspecified)	.	-26%	-8%	?	17	9.2µM*
